Laboratory results reported in PubChem BioAssay AID1845226 (National Center for Advancing Translational Sciences (NCATS), 2023).
Inconclusive results are not listed. A call without a number means that no potency is given here. Calls of active or inactive are those of the source. Calls follow the shape of the dose curve; as a rule, active = well fitted inhibition curve with a large enough effect; inconclusive = small, poorly fitted or top-dose-only effect; inactive = no such curve, though single readings can be large or run the other way.

experiment: Confirmatory fluorescence-based thiol-reactive (MSTI) qHTS assay for identification of artifact compounds; conditions: MSTI thiol-reactivity probe, 1 h; series mostly up to 39.2 µM
Description: PI: Alexander Tropsha Ph.D. UNC Eshelman School of Pharmacy University of North Carolina, Chapel Hill, North Carolina Hits from high-throughput screening (HTS) of chemical libraries are often false positives due to their interference with the assay detection technology. In response to this problem, we generated the largest publicly available library of chemical liabilities and developed a free webtool to predict HTS artifacts, both of which are described herein. More specifically, we generated, curated, and integrated HTS datasets for thiol reactivity, redox activity, and luciferase (firefly and nano) activity. Using these curated datasets, we developed and validated several Quantitative Structure-Interference Relationship (QSIR) models to predict nuisance behavior. […] These models were employed for virtual profiling of the National Center for Advancing Translational Science's (NCATS) in-house library, and 256 compounds for each assay were selected for the experimental validation of nuisance behavior. The BA for these external predictions ranged from 58 to 78% for compounds within the applicability domains of the models. […] The models developed in this study, along with aggregation models previously developed by our group (SCAM Detective) were implemented in "Liability Predictor," an online tool which may be used as part of chemical library design or for triaging HTS hits. Both the models and the curated datasets are publicly available at https://liability.mml.unc.edu/.
PROTOCOL TABLE SEQUENCE No. (e.g., 1, 2, 3, etc.); PARAMETER (e.g., Cells, Incubation, Reagent, etc.); VALUE; DESCRIPTION. 1; Reagent; 4 uL; […]. 2; Compounds and control; 16 nL; Kalypsis pin tool (Wako USA) equipped with a 1536-well pin head. 3; Incubation; 1 hour. 4; Detection; Fluorescence, ViewLux microplate reader, 525 nm excitation, 598 nm emission. NOTES (numbers refer to Sequence numbers above) 1. Assays determining (E)-2-(4-mercaptostyryl)-1,3,3-trimethyl-3H-indol-1-ium (MSTI) reactivity were performed as previously described in the literature with modifications for the quick identification of compounds reacting with thiol. In brief, 4 uL of MSTI or positive control Acetyl-MSTI (final concentrations of 4 uM and 4 uM, respectively) in assay buffer (2% DMSO in 1X PBS pH 7.4) was dispensed into all wells of a 1536-well assay plate (solid-bottom black plate; Greiner Bio One, Monroe, NC). 2. A Wako Pin-tool (Wako Automation, Richmond, VA) was used to transfer 16 nL of compounds (consisting of 7-plates in qHTS format, final concentration range 18.3 nM to 114 uM) or control MLS001163887 (final concentration range 1.22 nM to 40 uM). 3. Plates were centrifuged (121xg, 15 seconds) and incubated for 1 hour at room temperature protected from light. 4. Samples were read for fluorescence (Ex/Em = 525(20)/598(25) nm) on a ViewLux CCD imager (PerkinElmer). Data were normalized to Acetyl-MSTI (0% activity) and MSTI (100% activity) and the resulting percent inhibition data were fitted to a 4-parameter Hill equation using NCATS in-house software.
Potency is read from the fitted curve at half-maximal effect.

| SMILES | Potency |
| --- | --- |
| O=S1(=O)N=C(Oc2ccc(Br)cc2)c2ccccc21 | inactive |
| COc1ccc(-c2cc3ccc(O)c(CN4CCOCC4)c3oc2=O)cc1OC | inactive |
| O=S(=O)(Nc1ccc(S(=O)(=O)Nc2nccs2)cc1)c1ccc2ccccc2c1 | inactive |
| CCOC(=O)c1c(C)c(C(=O)NCc2ccc(Cl)cc2)c(C)n1CC | inactive |
| COc1ccccc1Cc1nc2ccccc2nc1SCC(=O)Nc1c(C)cccc1C | inactive |
| O=C(COc1ccccc1Cl)NCC1(N2CCOCC2)CCCCC1 | inactive |
| Cc1nn(C(=O)COc2ccccc2Br)c(C)c1Sc1ccccc1 | inactive |
| CC(C)c1nn2c(=O)cc(COC(=O)c3cccc(NC(=O)COc4ccc(F)cc4)c3)nc2s1 | inactive |
| O=C(O)c1ccccc1[N+](=O)[O-] | inactive |
| O=C(O)Cc1cc(I)c(Oc2cc(I)c(O)c(I)c2)c(I)c1 | inactive |
| Cc1ccccc1C(=O)Nc1cc(C)c(O)c(-c2nc3ccccc3o2)c1 | inactive |
| COc1ccc(CNC(=O)CCc2c(C)nc3c4cccnc4nn3c2C)cc1 | inactive |
| CCOC(=O)c1sc2cccc(F)c2c1S(=O)(=O)NCc1ccccc1Cl | inactive |
| O=C(COc1cccc(Cl)c1)N1CCC(c2nc3ccccc3o2)CC1 | inactive |
| COc1ccc2oc(=O)cc(CN3CCN(C(=O)c4ccccc4F)CC3)c2c1 | inactive |
| O=C1CCCc2[nH]c(=O)c(-c3nc(-c4cccc([N+](=O)[O-])c4)cs3)cc21 | 3.86 µM (active) |
| CCOC(=O)C1CCN(c2nc3ccccc3nc2Cl)CC1 | inactive |
| COc1ccc(C2Nc3ccccc3C(=O)N2CC(C)(C)C)cc1COc1ccc(NC(C)=O)cc1 (stereo not given) | inactive |
| Cc1ccc(OCc2nc3ccccc3n2Cc2ccccc2Cl)cc1 | inactive |
| O=C1CC(c2ccc(O)c(O)c2)Oc2cc(O)cc(O)c21 (stereo not given) | inactive |

| SMILES | Potency |
| --- | --- |
| COc1ccccc1N1CCN(S(=O)(=O)c2c(C)nc3sc(C)c(C)n3c2=O)CC1 | inactive |
| CCOc1ccc(NC(=O)CSc2nnc3scc(-c4ccccc4)n23)cc1 | inactive |
| Cc1c(C(=O)OCCOc2ccccc2)[nH]c2c1C(=O)CC(c1ccccc1)C2 (stereo not given) | inactive |
| CC(C)C(=O)SCCCCCCC(=O)Nc1nc(-c2ccccc2)cs1 | inactive |
| COc1ccc(NC(=O)N2CCc3c(sc4c3CCCC4)C2c2ccccc2OC)cc1 (stereo not given) | inactive |
| COc1ccc(C)cc1NC(=O)CN1C(=O)COc2ccc(S(=O)(=O)NC3CCCC3)cc21 | inactive |
| O=c1c2ccccc2nc2sc(NS(=O)(=O)c3ccc4c(c3)CCC4)nn12 | inactive |
| O=C(COCc1cc(-c2cccs2)on1)NCc1ccc(Cl)cc1 | inactive |
| COCCn1c(=N)c(C(=O)NC2CCCC2)cc2c(=O)n3cc(C)ccc3nc21 | inactive |
| CCCC(N[C@@H](C)C(=O)N1[C@H](C(=O)O)C[C@@H]2CCCC[C@@H]21)C(=O)OCC (stereo not given in full) | inactive |
| Cc1ccccc1C(=O)N1CCc2cc(-c3nc(NC(=O)Cc4ccccc4)sc3C)ccc21 | inactive |
| Cc1cc(C(=O)N2CCN(c3cccc(Cl)c3)CC2)c2c(C)nn(-c3ccccc3Cl)c2n1 | inactive |
| O=C(CSc1nccn1C1CCCC1)Nc1ccc(C(F)(F)F)cc1 | inactive |
| COc1ccc(CNC(=O)c2cc3sccc3n2Cc2ccc(C)cc2)cc1 | inactive |
| Cc1cc(C)cc(-n2c(SCC(=O)N3CCCCCC3)nc3c([nH]c4ccccc43)c2=O)c1 | inactive |
| Oc1ccc(-c2nc3ccc(Cl)cn3c2Nc2ccc3c(c2)OCO3)cc1 | 0.77 µM (active) |
| Cc1ccc(NC(=O)CC2Nc3cccc4cccc(c34)NC2=O)cc1 (stereo not given) | 1.54 µM (active) |
| Cc1cccc(NC(=O)CSc2nc3c([nH]c4ccccc43)c(=O)n2C)c1 | inactive |
| CCCS(=O)(=O)N1CC(=O)N(c2ccc(C)cc2)C(C)(C(=O)NC2CCCCCC2)C1 (stereo not given) | inactive |
| Clc1ccccc1CNc1ncnc2nc[nH]c12 | inactive |
